Bioassay records (PubChem)
Compounds with a hit are over-represented: about 0.84% of the library has one in this group of screens.
NCOA1 inh = human NCOA1 inhibition | AID 588354 | HEK293 GAL4-SRC1 luciferase reporter, luminescence | 360,000 tested, 0.12% active | inhibition, % at 3.6 µM;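 active = inhibition above the campaign mean plus 3 SD, with each screening campaign given its own cutoff, cut at about 60% in these data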
SRC3 inh = inhibits human SRC3 coactivator; Q9Y6Q9; HEK293 GAL4-SRC3 luciferase reporter, luminescence; inhibition, % at 3.6 µM; 360,000 tested, 0.17% active;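 active = inhibition above a per-campaign cutoff, the mean of all compounds plus 3 SD, cut at about 60% in these data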;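 note: higher means less SRC3-driven luciferase light from the GAL4 reporter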
Target sequence (Q9Y6Q9 whole entry, looked up, the tested form may be a part): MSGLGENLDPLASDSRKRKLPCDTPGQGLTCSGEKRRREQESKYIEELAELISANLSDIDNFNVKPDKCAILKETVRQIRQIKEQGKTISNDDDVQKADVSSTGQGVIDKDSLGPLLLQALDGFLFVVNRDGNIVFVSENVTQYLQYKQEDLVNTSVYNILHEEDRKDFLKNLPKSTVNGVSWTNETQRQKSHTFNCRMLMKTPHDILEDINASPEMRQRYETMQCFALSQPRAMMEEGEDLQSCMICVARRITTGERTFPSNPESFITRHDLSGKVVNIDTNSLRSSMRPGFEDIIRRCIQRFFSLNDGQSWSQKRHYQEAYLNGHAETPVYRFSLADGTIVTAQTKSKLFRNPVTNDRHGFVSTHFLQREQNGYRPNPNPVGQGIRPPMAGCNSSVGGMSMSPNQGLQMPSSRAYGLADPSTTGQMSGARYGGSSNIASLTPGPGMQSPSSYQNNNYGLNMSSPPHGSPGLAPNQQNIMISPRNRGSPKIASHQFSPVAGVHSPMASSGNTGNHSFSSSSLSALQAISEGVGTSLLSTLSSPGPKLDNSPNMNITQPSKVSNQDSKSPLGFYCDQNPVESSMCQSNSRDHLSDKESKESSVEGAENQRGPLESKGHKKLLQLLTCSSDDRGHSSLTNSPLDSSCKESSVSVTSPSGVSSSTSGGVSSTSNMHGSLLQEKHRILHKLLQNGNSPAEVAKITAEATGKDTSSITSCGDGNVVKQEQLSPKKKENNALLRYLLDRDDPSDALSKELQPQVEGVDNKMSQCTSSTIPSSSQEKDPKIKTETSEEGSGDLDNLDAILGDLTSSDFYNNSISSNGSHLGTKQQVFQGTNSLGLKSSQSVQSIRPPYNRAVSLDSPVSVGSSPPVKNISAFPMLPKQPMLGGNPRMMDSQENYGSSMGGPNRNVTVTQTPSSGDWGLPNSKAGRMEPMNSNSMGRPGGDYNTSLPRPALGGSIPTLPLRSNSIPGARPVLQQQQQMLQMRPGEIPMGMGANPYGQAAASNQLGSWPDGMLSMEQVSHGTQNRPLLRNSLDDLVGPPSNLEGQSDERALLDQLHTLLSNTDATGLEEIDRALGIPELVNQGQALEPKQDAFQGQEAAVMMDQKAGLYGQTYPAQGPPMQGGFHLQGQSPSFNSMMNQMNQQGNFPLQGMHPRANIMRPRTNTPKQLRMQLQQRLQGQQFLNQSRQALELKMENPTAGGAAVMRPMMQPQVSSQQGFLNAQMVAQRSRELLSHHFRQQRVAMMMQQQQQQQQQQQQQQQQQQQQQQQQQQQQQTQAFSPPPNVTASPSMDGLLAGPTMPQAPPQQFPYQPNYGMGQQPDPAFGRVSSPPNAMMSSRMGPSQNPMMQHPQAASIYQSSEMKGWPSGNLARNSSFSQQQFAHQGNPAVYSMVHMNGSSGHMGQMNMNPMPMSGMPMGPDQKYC
NCOA2 inhibitor = human SRC2 (NCOA2) inhibition; inhibition, % at 9 µM; HEK293 GAL4-SRC2 luciferase reporter, luminescence; 370,000 tested, 0.17% active; Q15596;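 active = inhibition above the mean inhibition of all tested compounds plus 3 SD, set per campaign, cut at about 52% in these data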
NR5A2 inv ag = inverse agonists of human LRH-1 (NR5A2); HEK293T StAR-luciferase reporter, LRH-1 transfected, 24 h; AID 602396; inhibition, % at 3.6 µM; 360,000 tested, 0.13% active; O00482;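 active = inhibition above the mean inhibition of all tested compounds plus 3 SD, cut at about 73% in these data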
NR2F2 inh = NR2F2 (human) inhibition, primary screen; HEK293T NGFI-A luciferase reporter, luminescence; inhibition, % at 8.6 µM; 370,000 tested, 0.7% active;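 active = inhibition above a per-plate cutoff, mean inhibition of test wells between control levels plus 3 SD, cut at about 38% in these data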;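 note: cells cotransfected with COUP-TFII expression vector driving the NGFI-A reporter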
VP16 Luc counter = counter-screen for COUP-TFII antagonists: inhibitors of VP16 | HEK293 Gal4-VP16 luciferase reporter, luminescence | AID 687007 | 2,500 tested, 25% active | inhibition, % at 8.5 µM | shares compounds with NR2F2 inh; in the data active = inhibition above about 13%
NR2F2 inh conf = COUP-TFII (NR2F2) inhibition, confirmation assay; AID 687008; 2,500 tested, 45% active; inhibition, % at 8.5 µM; HEK293 NGFI-A luciferase reporter, luminescence; shares compounds with NR2F2 inh;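 active = mean inhibition over three repeats above a set limit taken from the earlier primary screen, cut at about 38% in these data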
A number is an active result; . = inactive; / = not tested or not shown; ! = not confirmed by another sample.

SMILES	NCOA1 inh	SRC3 inh	NCOA2 inhibitor	NR5A2 inv ag	NR2F2 inh	VP16 Luc counter	NR2F2 inh conf
CN1c2ccc(C#CC3CC3)cc2[C@@H]2[C@@H](CCN2C(=O)C2CCOCC2)[C@H]1CO	/	/	.	/	.	/	/
Cc1nc2c(-c3ccccc3)cnn2c(N)c1-c1ccccc1	72	67	53	.	69	.	72
COc1cccc(-n2cc(CN(C)Cc3nc(Cc4cccc(F)c4)no3)cn2)c1	.	.	.	.	.	/	/
O=C(Nc1ccc(CN2CCS(=O)(=O)CC2)cc1)c1ccc(C(F)(F)F)cc1	.	.	.	.	50	.	.
COC(=O)[C@]12C[C@H](CC(=O)NCC3CCCCC3)C(=O)N(Cc3cccc4ccccc34)C1=C[C@H](C(C)C)O[C@@H]2C1CC1	/	/	.	/	.	/	/
CCC1=C(CC2NCCc3ccccc32)CC2c3cc(OC)c(OC)cc3CCN2C1 (centres undefined)	73.1	82.5	55.1	87.9	67.1	.	54.4
COCC(C)n1c(-c2ccc3c(c2)NC(=O)CO3)csc1=Nc1ccc(OC(F)F)cc1 (centres undefined)	.	.	.	.	48	16	56
Cc1cc(C)c2c(N)c(C(=O)Nc3ncc(C)s3)sc2n1	.	.	77	.	74	35	67
c1cc2ccn(CC3CC3)c2cc1-c1ccc2ccn(CC3CC3)c2c1	/	/	.	/	.	/	/
O=C(CN1CCC(c2nc3ccccc3s2)CC1)N1CCCCC1	.	.	.	.	.	/	/
CCOc1cc(/C=N/Nc2nnc(C)n2N)ccc1O	.	.	.	.	49	.	.
Cc1nc2ccc(NC(=O)c3cccs3)cc2c(=O)n1Cc1ccc(Cl)cc1	.	.	.	.	59	.	46
COc1ccc2[nH]c3c(NCCC4=CCCCC4)ncnc3c2c1	.	.	.	.	54	.	.
COc1ccccc1CNC(=O)C[C@H]1CC[C@H]2[C@@H](COc3ccc(NC(=O)Nc4ccccc4)cc3C(=O)N2C)O1	/	/	.	/	.	/	/
CCOC(=O)Cc1nn(Cc2nc(-c3ccc(C#N)cc3)cs2)c(=O)c2ccccc12	.	.	.	.	39	17	.
CC(C)(C)c1ccc(-c2cn(C[C@H](Cc3ccccc3)n3c(=O)c4ccccc4n3Cc3ccno3)nn2)cc1	/	/	.	/	.	/	/
Cc1ccccc1NC(=O)CN1C(=O)CCSc2ccccc21	/	/	.	/	.	/	/
CCN(CC)S(=O)(=O)c1cc(NC(=O)C2CCN(c3ncnc4sc(C)c(C)c34)CC2)ccc1Cl	.	.	.	.	.	/	/
O=C(O)CCCN1C(=O)/C(=C\c2ccco2)SC1=S	.	.	.	.	44	50	.
Cc1oc(-c2ccc(Cl)cc2)nc1CS(=O)CC(=O)NCCCN1CCOCC1 (centres undefined)	.	.	.	.	.	/	/
CN1CCN(CC(=O)N2N=C(c3cccs3)CC2c2ccco2)CC1 (centres undefined)	.	.	.	.	.	/	/
COc1ccc(NC(=O)COC(=O)Cn2cnc3ccccc32)cc1	.	.	.	.	.	/	/
Cc1nn(C(C)(C)C)c(C)c1/C=N/OC(=O)Nc1ccc(Cl)cc1	93	93	91	94	99	94	107
C[C@@H]1Cc2cc(O)c(O)c(O)c2C(=O)O1	/	/	.	/	.	/	/
Cc1ccc(NC(=O)c2ccc(-n3cncn3)c([N+](=O)[O-])c2)cc1	.	.	.	.	.	/	/
SMILES	NCOA1 inh	SRC3 inh	NCOA2 inhibitor	NR5A2 inv ag	NR2F2 inh	VP16 Luc counter	NR2F2 inh conf
COc1ccc(CNC(=O)c2sc(=O)n(Cc3ccc(S(=O)(=O)N(C)C)cc3)c2C)cc1	.	.	.	.	45	.	.
COc1ccc(/C=C/c2c([N+](=O)[O-])c(=O)n(C)c(=O)n2C)cc1OC	.	.	.	.	.	/	/
Cc1cc(-c2n[nH]c(=S)n2N=Cc2cccc(OCc3ccccc3)c2)n[nH]1	/	/	.	/	.	/	/
Cc1ccc(C(=O)OCC(=O)c2cc(C)n(CC3CCCO3)c2C)cc1 (centres undefined)	.	.	.	.	.	/	/
O=C(Nc1ccc(S(=O)(=O)N2CCOCC2)cc1)c1ccc(S(=O)(=O)N2CCOCC2)cc1	.	.	.	.	.	/	/
CCOC(=O)C1(Cc2ccc(Cl)cc2)CCN(C(C)Cc2ccc(O)c(OC)c2)CC1 (centres undefined)	.	.	.	.	53	.	.
C[C@H]1[C@H](N(Cc2cccs2)Cc2cccs2)CC[C@@]23CCCN2C(=O)CCC[C@@H]13	/	/	/	/	.	/	/
CC(C)(C)c1ccc(/C=N/Nc2ccc(C(=O)O)cc2)cc1	.	64	.	.	70	.	69
C=CS(=O)(=O)N(Cc1ccc(F)cc1)C(=C)C(=O)OC	/	/	.	/	67.8	16.7	.
Cc1cc(C)nc(SCC(=O)Nc2ccc(N3CCOCC3)c(Cl)c2)n1	.	.	.	.	42	18	40
C/C(=N\NC(N)=S)C1C2C3CC4C5CC(C42)C1C53 (centres undefined)	.	.	.	.	57	.	43
CC(=O)c1cn(CC(=O)Nc2ccccc2C)c2ccccc12	.	.	.	.	38	.	.
O=C(C1CCN(S(=O)(=O)c2ccc3[nH]c(=O)oc3c2)CC1)N1CCCC1	/	/	.	/	.	/	/
O=S(=O)(c1ccc(Cl)cc1)N1CCN(c2ncnc3sccc23)CC1	.	.	.	.	46.6	.	.
O=C(CN1CCC(c2nc3ccccc3s2)CC1)NCc1cccs1	.	.	.	.	53	.	.
COc1ccc(N2CCN(S(=O)(=O)c3ccc4c(c3)NC(=O)C(C)S4)CC2)cc1 (centres undefined)	.	.	.	.	42	.	.
O=C(NCc1cccc(Cl)c1)c1cccc2c(-c3cccnc3)coc12	.	.	.	.	42	.	.
O=C(/C=C(\Nc1cccc(OC(F)F)c1)c1ccccc1)c1ccccc1	/	/	.	/	.	/	/
O=C(Nc1cccc(S(=O)(=O)N2CCOCC2)c1)c1ccc2c(=O)n3c(nc2c1)CCCCC3	.	.	.	.	38.7	.	.
COC1=C[C@H](C(=O)NCc2ccc(OC)cc2)C(C)C(c2ccccc2)CC1=O (some centres undefined)	/	/	.	/	.	/	/
COC(=O)Cc1nnn2c1CC(OC)c1ccccc1-2 (centres undefined)	/	/	.	/	.	/	/
COCCn1c(C)cc(C(=O)COC(=O)c2ccccc2Br)c1C	81	81	74	78	87	72	95
COc1ccc(-c2ccccc2C2Cc3nnccc3CN2)cc1 (centres undefined)	/	/	.	/	.	/	/
CC(=O)Nc1cccc(-c2csc(Nc3cc(C)ccn3)n2)c1	.	.	.	.	.	/	/
COc1ccc(CC2(CO)CCN(CC3=Cc4cc(Cl)ccc4OC3)CC2)cc1	.	.	.	.	63.7	.	45.4
CCC(CO)Nc1cccc2c1S(=O)(=O)N(Cc1cn(Cc3ccc(Cl)cc3)nn1)Cc1ccccc1O2 (centres undefined)	/	/	.	/	.	/	/
O=[N+]([O-])c1cc(S(=O)(=O)C(F)(F)F)ccc1Sc1nc2ccccc2s1	.	.	.	.	.	/	/
Nc1nc2ncccc2cc1C(=O)c1c[nH]c2ccccc12	/	/	.	/	.	/	/
